This is a sample that favours compounds with a hit; in the whole collection about 19% have one here.
KB-3-1 tox: kills parental KB-3-1 adenocarcinoma cells; KB-3-1 viability, CellTiter-Glo ATP luminescence, 72 h; Potency, µM (doses to about 46.1 µM), most hits filed as cytotoxic; 400,000 tested, 1.4% active; note: nearly all actives have a fitted effect of over 60% in size
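Cytotoxicity measured as CellTiter-Glo luminescence after 72 h at 37 C. Compound titrations were pinned onto drug-naive KB-3-1 parental adenocarcinoma cells grown in DMEM with 10% FBS, and normalized data fitted to concentration-response curves.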
HT1080 IDH1KD tx: toxicity to HT-1080 IDH1 knockdown cells (counter line); Potency, µM (doses to about 46.1 µM), for the others: at the top dose activity, negative = toxicity, actives largely listed as cytotoxic; 360,000 tested, 2% active; HT-1080 IDH1 knockdown viability, ATP luminescence, 48 h;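 note: 0% = DMSO wells and -100% = cell-free medium wells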
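In this qHTS, HT-1080 cells depleted of IDH1 are exposed for 48 h at 37 °C to compound titrations. Toxicity is scored from CellTiter-Glo luminescence, with DMSO as full viability and medium alone as none.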
DT40 TDP1 no CPT: qHTS for Inhibitors of human tyrosyl-DNA phosphodiesterase 1 (TDP1): qHTS in cells in absence of CPT. DT40 Tdp1-/- hTDP1 cells, no CPT, ATP luminescence, 48 h. Potency, µM (highest dose often 46.2 µM), for inactives: at the top dose activity change, negative = growth inhibition, usual class: inhibitors. 420,000 tested, 15% active; note: nearly all actives have a fitted effect of over 55% in size
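Growth of hTDP1-complemented DT40 Tdp1-knockout cells is measured by ATP luminescence after at least 48 hr compound exposure at 37 °C, with DMSO substituting for the 20 nM CPT used in the parallel screen.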
HT1080-NT tox: kills 2HG-producing HT-1080-NT fibrosarcoma cells; Potency, µM (titrated, usually from 46.1 µM), for inactives: top-dose activity, negative = less viability, most hits filed as cytotoxic; HT-1080-NT fibrosarcoma viability, CellTiter-Glo ATP luminescence, 48 h; 360,000 tested, 1.6% active;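 note: NT is the 2HG producing partner of a matched IDH1 knockdown line; 0% = DMSO-treated cells and -100% = media-only wells without cells; nearly all actives have a fitted effect of over 55% in size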
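Toxicity toward the 2HG-producing NT line was scored as %Activity, normalised to DMSO and no-cell wells, from CellTiter-Glo luminescence after 48 hours' treatment.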
KB-V1 MDR tox: KB-V1 MDR subline cytotoxicity; KB-V1 MDR cells viability, CellTiter-Glo, 72 h; Potency, µM (doses to about 46.1 µM), usual class: cytotoxic; 400,000 tested, 3.4% active; AID 1347076; note: nearly all actives have a fitted effect of over 60% in size
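Cytotoxicity toward P-gp-expressing KB-V1 cells was determined as loss of CellTiter-Glo luminescence after 72 h at 37 degrees C. Compounds were tested in quantitative HTS format across a concentration range, with curves fitted to normalized data.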
DT40 TDP1 CPT: DT40-hTDP1 cell growth loss with CPT; AID 686979; Potency, µM (top dose mostly 46.2 µM), inactives show at the top dose activity change, negative = growth inhibition, usual class: inhibitors; 420,000 tested, 12% active; chicken DT40 Tdp1-/-;hTDP1 cells + 20 nM CPT, ATP luminescence, 48 h; note: nearly all actives have a fitted effect of over 55% in size
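Chicken DT40 Tdp1-/- cells complemented with human TDP1, 400 cells/well, exposed to compounds plus 20 nM camptothecin for at least 48 h at 37 C; viability read as ATP content by CellTiter-Glo luminescence.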
An asterisk follows results filed as active; i = inactive; ? = inconclusive; / = no result shown; [ ] = another dose, or the depositor's remark. Calls come from the whole dose curve; as a rule, active = well fitted curve in the direction sought with a large enough effect; inconclusive = small, poorly fitted or top-dose-only effect, or another doubt; inactive = no such curve, though single readings can be large; an effect the other way counts as inactive or inconclusive. Unless noted, % is set by controls: 0 for no effect and ±100 for the full control effect; potency is the fitted concentration of half-maximal effect.

SMILES	KB-3-1 tox	HT1080 IDH1KD tx	DT40 TDP1 no CPT	HT1080-NT tox	KB-V1 MDR tox	DT40 TDP1 CPT
O=c1[nH]cnc2c1ncn2C1CCC(CO)O1 (configuration not stated)	i	-1%	?	22%	i	13µM*
CCOc1ccc(-c2cnc3cccnn23)cc1	i	25%	-21%	?	i	-30%
Cc1cc(NC(=O)OC2CCCCC2)ccc1[N+](=O)[O-]	i	3%	?	5%	i	-7%
CCOc1ccccc1OCCC(=O)N1CCN(S(=O)(=O)c2ccccc2[N+](=O)[O-])CC1	?	-28%	?	-2%[9.24 µM]	i	?
CCCOc1cc(N(CC)CC)ccc1/C=C(/C#N)c1nc2ccc(C)cc2[nH]1	i	?	13µM*	-12%	?	21µM*
CCN(C(=O)CSc1ncccc1C(=O)OC(C)C)c1cccc(C)c1	i	?	?	-21%	i	21µM*
C/C(=N\NC(=O)C12CCC(C)(C(=O)O1)C2(C)C)c1ccccc1O (configuration not stated)	?	?	13µM*	?	?	16µM*
O=Cc1cn(CC(=O)N2CCCc3ccccc32)c2ccccc12	?	-16%	5.8µM*	-9%	?	5.8µM*
O=C(O)CCC(=O)Nc1cccc(-c2nc3ccccc3o2)c1	i	-1%	-11%	-4%	i	-22%
CCc1cccc(NS(=O)(=O)c2ccc3c(c2)NC(=O)C(C)S3)c1 (configuration not stated)	i	-28%	?	-27%	i	21µM*
Cn1ccc2c(-c3ccc(CO)cc3)cc3c(c21)C1CCC3C1 (configuration not stated)	i	?	?	?	i	18µM*
O=C(/C=C\Nc1ccc2c(c1)OCO2)c1cccs1	?	6.5µM*	-19%	?	i	0%
CCOC(=O)c1c(C)nc2ccccn12	i	?	-10%	-2%	i	-6%
COC(=O)c1ccc(C(=O)OC)c(-n2c(=O)c3ccccc3c3ccccc3c2=O)c1	?	1%	?	-1%	i	?
Cc1c(CCOC(=O)CC23CC4CC(CC(C)(C4)C2)C3)sc[n+]1CC(=O)c1ccccc1	i	-28%	16µM*	-20%	i	16µM*
Cc1cccc(NC(=S)N(CCN(C)C)Cc2cc3cccc(C)c3[nH]c2=O)c1	i	-9%	6.5µM*	-14%	16µM*	?
CSc1ccc(S(=O)(=O)Nc2ccc3c4c(cccc24)CC3)cc1	18µM*	?	?	?	15µM*	?
N#Cc1ccccc1S(=O)(=O)N1CCN(C(=O)c2cc3c(s2)CCC3)CC1	i	-1%	-20%	-5%	i	-16%
Brc1ccccc1OCCN1CCCC1	i	10%	-28%	3%	i	5%
Cc1cccc(OCC(=O)NNC(=O)C2CCN(c3ncnc4sc(C)c(C)c34)CC2)c1	i	0%	?	5%	i	?
CC[N+]1(CC)CC2=Cc3c(ccc4ccccc34)C(C)C2C1 (configuration not stated)	i	3%	13µM*	8%	i	5.8µM*
COc1ccc(-c2csc3ncnc(NCCCO)c23)cc1	i	?	8.2µM*	-30%	?	?
CC1(C)N=C(SCC(=O)Nc2ccc(Cl)cc2)C(c2ccc(Cl)cc2)=N1	?	-9%	18µM*	-22%	?	?
CCn1c2c(c(=O)n3ncc(C(=O)Nc4ccc(OC(F)(F)F)cc4)c13)CN(Cc1ccc(OC)cc1)CC2	i	/	23µM*	/	i	?
COc1ccc(N(CC(=O)NC2CCCC2)C(=O)Cn2nnc(-c3ccc(C)cc3)n2)cc1	i	-19%	?	-2%	16µM*	?
SMILES	KB-3-1 tox	HT1080 IDH1KD tx	DT40 TDP1 no CPT	HT1080-NT tox	KB-V1 MDR tox	DT40 TDP1 CPT
Cc1cccc(NC(=S)N(CCN(C)C)Cc2cc3cc(C)cc(C)c3[nH]c2=O)c1	i	-6%	?	-8%	i	?
O=C(NCC1CCOCC1)c1ccc2nc(Cc3cccc(Cl)c3)oc2c1	i	-19%	-12%	-14%	i	-29%
O=[N+]([O-])c1ccc(N2CCCCC2)nc1N1CCCCC1	i	?	21µM*	13%	i	?
Cc1c(C)n(CCCN(C)C)c2ncnc(NCc3ccccc3)c12	i	-20%	-17%	-4%	i	3%
COC(=O)c1cc(NC(=O)CC2SC(=Nc3ccccc3)N(CCc3c[nH]c4ccccc34)C2=O)cc(C(=O)OC)c1 (configuration not stated)	?	?	?	?	i	16µM*
CCn1c(=O)c2cc(C(=O)NCc3cccs3)sc2c2ccccc21	i	14%	?	8%	i	3%
CCc1ccccc1NC(=O)Cn1nc(C(F)(F)F)c2c1CCC2	i	5%	?	2%	i	8%
CC(C)(C)OC(=O)N(CCc1ccccc1)Cc1cccc(OCc2cccc(NC(=O)C3CCCC3)c2)c1	i	3%	?	0%	i	?
